ELG1 DNA repair – qHTS screen for small molecules that inhibit ELG1-dependent DNA repair in human embryonic kidney (HEK293T) cells expressing luciferase-tagged ELG1 | HEK293T ELG1-luciferase reporter, luminescence, 16 h; DNA damage induced by 5-fluorouridine | Potency, µM (doses to about 46.1 µM), inactives show at the top dose activity change, negative = inhibition, most hits filed as inhibitors | actives 2.3% (n = 330,000); note: nearly all actives have a fitted effect of over 55% in size
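Luminescence from the luciferase reporter, measured 30 min after ONE-Glo reagent at room temperature, was the read-out. Beforehand, 2,000 cells per well were exposed for 16 hr at 37 °C to 5-fluorouridine together with compound or vehicle.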
TDP1 cell CPT – qHTS for Inhibitors of human tyrosyl-DNA phosphodiesterase 1 (TDP1): qHTS in cells in presence of CPT; actives 12% (n = 420,000); Potency, µM (doses to about 46.2 µM), for the others: at the highest dose activity change, negative = growth inhibition, actives largely listed as inhibitors; chicken DT40 Tdp1-/-;hTDP1 cells + 20 nM CPT, ATP luminescence, 48 h; AID 686979, 2013; note: nearly all actives have a fitted effect of over 55% in size
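Chicken DT40 Tdp1-/- cells stably complemented with human TDP1 were seeded at 400 cells/well in medium containing 20 nM camptothecin, exposed to pin-transferred compounds, and grown at 37 °C for at least 48 hr. Viability was read as ATP luminescence.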
DT40 TDP1 no CPT – qHTS for Inhibitors of human tyrosyl-DNA phosphodiesterase 1 (TDP1): qHTS in cells in absence of CPT. DT40 Tdp1-/- hTDP1 cells, no CPT, ATP luminescence, 48 h. actives 15% (n = 420,000). AID 686978, 2013. Potency, µM (highest dose often 46.2 µM), without a hit: top-dose activity change, negative = growth inhibition, hits mostly inhibitors; note: nearly all actives have a fitted effect of over 55% in size
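Luminescent ATP content (CellTiter-Glo) served as the growth readout. Knockout chicken DT40 cells expressing human TDP1 were exposed to compounds without camptothecin for a minimum 48 hr at 37 °C.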
VP16 counter – VP16 counterscreen qHTS for inhibitors of ROR gamma transcriptional activity; Drosophila S2 Gal4-VP16 UAS-luciferase, luminescence, 20 h; Potency, µM (highest dose often 53.6 µM), without a hit: at the top dose activity, negative = inhibition, actives largely listed as inhibitors; actives 3.5% (n = 310,000);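 note: Gal4-VP16 expression switched on by copper sulfate through the metallothionein promoter; nearly all actives have a fitted effect of over 50% in size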
ALOX12 inh – Primary qHTS assay for inhibitors of human arachidonate 12S-lipoxygenase (ALOX12): Round 2 | Polyunsaturated fatty acid lipoxygenase ALOX12 (Homo sapiens), P18054 | purified 12hLO, xylenol orange hydroperoxide absorbance | Potency, µM (top dose mostly 108 µM), inactives show top-dose activity change, negative = inhibition, most hits filed as inhibitors | actives 1.1% (n = 580,000) | AID 1671190, 2021
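Purified human 12hLO at 150 nM in 25 mM Hepes, 0.01% Triton X-100, pH 7.0, preincubated 15 min at room temperature with compound. Reaction started with 40 uM arachidonic acid, 30 min at room temperature. Hydroperoxide measured by Fe-xylenol orange, 573/405 nm absorbance ratio.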
RORg inh – qHTS for inhibitors of ROR gamma transcriptional activity | Nuclear receptor ROR-gamma (Mus musculus), P51450 | Drosophila S2 Gal4-RORgamma UAS-luciferase reporter, 20 h | Potency, µM (series often up to 53.6 µM), for the others: top-dose activity change, negative = inhibition, actives largely listed as inhibitors | actives 5.4% (n = 310,000) | AID 2551, 2010; note: nearly all actives have a fitted effect of over 60% in size
Target sequence (P51450 whole entry, looked up, the tested form may be a part): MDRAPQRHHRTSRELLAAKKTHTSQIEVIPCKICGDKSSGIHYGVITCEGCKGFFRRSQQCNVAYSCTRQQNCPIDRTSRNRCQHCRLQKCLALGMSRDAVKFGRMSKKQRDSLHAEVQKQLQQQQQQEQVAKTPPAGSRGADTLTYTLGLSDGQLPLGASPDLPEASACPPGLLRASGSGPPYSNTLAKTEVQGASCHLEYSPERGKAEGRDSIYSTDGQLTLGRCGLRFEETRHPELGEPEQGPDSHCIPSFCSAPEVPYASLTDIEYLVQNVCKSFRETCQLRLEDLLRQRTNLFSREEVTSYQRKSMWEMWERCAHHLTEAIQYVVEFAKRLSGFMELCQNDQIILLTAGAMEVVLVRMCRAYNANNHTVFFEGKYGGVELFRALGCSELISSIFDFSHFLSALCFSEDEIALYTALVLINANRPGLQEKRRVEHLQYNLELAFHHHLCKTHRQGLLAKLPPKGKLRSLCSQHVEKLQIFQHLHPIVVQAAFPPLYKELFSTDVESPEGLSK
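Luciferase reporter read in Schneider cells carrying Gal4-RORγ (mouse) and UAS-Photinus luciferase; cells given compound 1 h before 700 uM copper sulfate induction, then incubated 20 h at ambient temperature.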
An asterisk follows results filed as active; ! = a repeat was not active; [ ] = another dose, or the depositor's remark. In the library only some 15% were active in any assay of this set; here they are far more common. Calls come from the whole dose curve; as a rule, active = well fitted curve in the direction sought with a large enough effect; inconclusive = small, poorly fitted or top-dose-only effect, or another doubt; inactive = no such curve, though single readings can be large; an effect the other way counts as inactive or inconclusive. % is set by controls: 0 for no effect and ±100 for the full control effect; potency is the fitted concentration of half-maximal effect.

Screening c1cncc(CN2CCOC[C@H]3CCNC[C@H]32)c1 returned ALOX12 inh 26%.
Cn1nc(-c2ccc3ccccc3c2)cc1[C@H]1CN2CC[C@H]1C[C@@H]2CNS(=O)(=O)c1ccccc1 was read as ALOX12 inh 42%.
CCOC(=O)c1c(N)n(CCN2CCCCC2)c2nc3ccccc3nc12 was read as ELG1 DNA repair inconclusive, TDP1 cell CPT -17%, DT40 TDP1 no CPT -27%, VP16 counter 7%, ALOX12 inh inconclusive and RORg inh 8%.
For O=[N+]([O-])c1ccc(N2CCOCC2)c2cccnc12 the results were ELG1 DNA repair -7%, TDP1 cell CPT -6%, DT40 TDP1 no CPT inconclusive, VP16 counter 12%, ALOX12 inh inconclusive and RORg inh -34%.
Cc1cccc(CN2CCN(Cc3ccc(Cl)cc3)CC2)c1 was read as ELG1 DNA repair inconclusive, TDP1 cell CPT inconclusive, DT40 TDP1 no CPT 21µM*, VP16 counter -16%, ALOX12 inh inconclusive and RORg inh -51%.
COc1ccc(-c2cc([C@H]3CN4CC[C@H]3C[C@@H]4CNC(=O)C3CCC3)nc(C)n2)cc1OC was read as ALOX12 inh 70%.
COC(=O)C1=C(c2ccc(-c3ccccc3)c(F)c2)C[C@@H]2CC[C@H]1N2C(=O)NCCO was read as ELG1 DNA repair -3%, TDP1 cell CPT inconclusive, DT40 TDP1 no CPT 21µM* and ALOX12 inh 7%.
Screening COC(=O)C1=C(C)N[C@]2(C)C[C@H]1c1ccccc1O2 returned ALOX12 inh -9%.
`COc1cc2c(cc1OCC1CC1)NC(=O)C21CCN(C(=O)c2cccc(C#N)c2)CC1` gave ALOX12 inh -5%[176 µM].
For Cc1ccc(CN(C)C(=O)c2cccc(S(=O)(=O)N3CCN(c4ccccc4)CC3)c2)cc1 the results were TDP1 cell CPT inconclusive, DT40 TDP1 no CPT 15µM* and ALOX12 inh 1%.
Screening O=C1c2ccccc2C(=O)c2c1ccc1c(=O)n(-c3ccccc3)[nH]c21 returned ELG1 DNA repair inconclusive, TDP1 cell CPT inconclusive, DT40 TDP1 no CPT 23µM*, VP16 counter inconclusive, ALOX12 inh -10% and RORg inh inconclusive.
Screening CN1Cc2ccccc2-n2ccnc2C12CCN(C(=O)c1cccc(Cl)c1)CC2 returned ALOX12 inh 15%.
CCOc1ccccc1NC(=O)c1sc2nc3c(cc2c1N)CN(Cc1ccccc1)CC3 was read as TDP1 cell CPT 16µM*, DT40 TDP1 no CPT 23µM* and ALOX12 inh -4%.
For COP(=S)(OC)Oc1ccc([N+](=O)[O-])cc1 the results were TDP1 cell CPT 5.8µM*, DT40 TDP1 no CPT 2.9µM*, VP16 counter 10µM*! and RORg inh 11µM*!.
O=C(NN=Cc1ccc(O)c(O)c1)c1ccccc1 was read as TDP1 cell CPT 23µM* and DT40 TDP1 no CPT 23µM*.
For CCn1nccc1C(=O)N1[C@H]2CC[C@@H]1c1cnc(-c3ccccc3)nc1C2 the results were ALOX12 inh -3%.
For COc1cc2[nH]c(=O)n(CCCCCC(=O)N3CCN(c4cccc(C(F)(F)F)c4)CC3)c(=O)c2cc1OC the results were TDP1 cell CPT inconclusive, DT40 TDP1 no CPT 6.5µM* and ALOX12 inh inconclusive.
`CN1C[C@H](C(=O)N[C@]2(C)O[C@@]3(O)[C@@H]4CCCN4C(=O)[C@H](Cc4ccccc4)N3C2=O)CC2c3cccc4[nH]cc(c34)C[C@H]21` (stereo partly specified) gave ELG1 DNA repair -7%, TDP1 cell CPT inconclusive, DT40 TDP1 no CPT 18µM*! and ALOX12 inh inconclusive.
Screening O=c1[nH]c(=S)n(C2CC2)c(O)c1/C=N/Nc1ccccc1 returned ELG1 DNA repair 18%, TDP1 cell CPT -7%, DT40 TDP1 no CPT -9%, VP16 counter 1%, ALOX12 inh inconclusive and RORg inh 13%.
For O=C1c2ccccc2-n2nncc2C2c3cc(Br)ccc3CCN12 (stereo unspecified) the results were TDP1 cell CPT inconclusive, DT40 TDP1 no CPT -20% and ALOX12 inh inconclusive.
`NS(=O)(=O)c1ccc(CCNc2nn3c(-c4ccc(F)c(Cl)c4)cnc3s2)cc1` gave TDP1 cell CPT 16µM*, DT40 TDP1 no CPT 23µM* and ALOX12 inh -14%.
For O=[N+]([O-])c1ccc(NCCOc2ccccc2)c2ncccc12 the results were ALOX12 inh 1%.
For CC12CCC(O)CC1CCC1[C@@H]2CC(O)C2(C)C(C3=CC(=O)OC3)CCC12O (stereo partly specified) the results were ALOX12 inh -6%.
`c1ccc(Nc2ccc3ccccc3c2)cc1` gave TDP1 cell CPT inconclusive, DT40 TDP1 no CPT inconclusive, VP16 counter -2%, ALOX12 inh 28% and RORg inh 35%.
`COc1ccc2c(c1)C1(CCN(C(=O)COc3cccc(C)c3)C1)C(=O)N2C` (stereo unspecified) gave ALOX12 inh -10%.
For Cc1nc2ccccc2c(=O)n1-c1cc([N+](=O)[O-])cc([N+](=O)[O-])c1 the results were ELG1 DNA repair -2%, TDP1 cell CPT inconclusive, DT40 TDP1 no CPT inconclusive, VP16 counter -24%, ALOX12 inh -10% and RORg inh 1.1µM*.
Screening CC1=CC(=C2C(=O)NC(=O)NC2=O)C=C(C(F)(F)F)N1C(C)C returned ELG1 DNA repair 17%, TDP1 cell CPT -1%, DT40 TDP1 no CPT 2%, VP16 counter 2%, ALOX12 inh -5% and RORg inh 3%.
CC1=CC(=C2C(=O)NC(=S)NC2=O)C=C(C(F)(F)F)N1Cc1ccccc1 was read as ELG1 DNA repair inconclusive, TDP1 cell CPT 1.6µM*, DT40 TDP1 no CPT 1.6µM*, VP16 counter inconclusive, ALOX12 inh inconclusive and RORg inh inconclusive.

Assay outcomes (PubChem BioAssay)
